# Results reported in PMC5540273 (PLoS ONE, 2017).
# “And” between values parts separate entries of the source, which are not always exact repeats. Equal entries are not always repeated. Where two headings read alike, the source gives them in different places.
# Experiments:
# EPHB6 = settings: concentration: 1 μM, replicates: in singlicate, n = 1
# ERBB2 = settings: concentration: 1 μM, replicates: in singlicate, n = 1
# ERBB3 = settings: concentration: 1 μM, replicates: in singlicate, n = 1
# ERBB4 = settings: concentration: 1 μM, replicates: in singlicate, n = 1
# ERK1 = test system: T1, ERK1; settings: concentration: 1 μM, replicates: in singlicate, n = 1
# T1 construct: gene MAPK3
# ERK2 = test system: T2, ERK2; settings: concentration: 1 μM, replicates: in singlicate; n = 1
# T2 construct: gene MAPK1
# ERK3 = test system: T3, ERK3; settings: concentration: 1 μM, replicates: in singlicate, n = 1
# T3 construct: gene MAPK6
# ERK4 = test system: T4, ERK4; settings: concentration: 1 μM, replicates: in singlicate, n = 1
# T4 construct: gene MAPK4
# ERK5 = test system: T5, ERK5; settings: concentration: 1 μM, replicates: in singlicate; n = 1
# T5 construct: gene MAPK7
# ERK8 = test system: T6, ERK8; settings: concentration: 1 μM, replicates: in singlicate, n = 1
# T6 construct: gene MAPK15
# ERN1 = settings: concentration: 1 μM, replicates: in singlicate, n = 1
# FAK = test system: T7, FAK; settings: concentration: 1 μM, replicates: in singlicate, n = 1
# T7 construct: gene PTK2
# FER = settings: concentration: 1 μM, replicates: in singlicate, n = 1
# FES = settings: concentration: 1 μM, replicates: in singlicate, n = 1
# FGFR1 = settings: concentration: 1 μM, replicates: in singlicate, n = 1
# FGFR2 = settings: concentration: 1 μM, replicates: in singlicate, n = 1
# FGFR3 = settings: concentration: 1 μM, replicates: in singlicate, n = 1
# FGFR4 = settings: concentration: 1 μM, replicates: in singlicate, n = 1
# FGR = settings: concentration: 1 μM, replicates: in singlicate, n = 1
# FLT1 = settings: concentration: 1 μM, replicates: in singlicate, n = 1
# 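Note: KINOMEscan kinase panel screen.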
smiles,measurement,setting,value
Cc1c(Cn2c(C)nn3c(=O)cc(N4CCOC(C)C4)nc23)cccc1C(F)(F)F (centres unmarked) [GSK2344444],%Inh,EPHB6,0%
same,%Inh,ERBB2,0%
same,%Inh,ERBB3,0%
same,%Inh,ERBB4,0%
same,%Inh,ERK1,0%
same,%Inh,ERK2,0%
same,%Inh,ERK3,0%
same,%Inh,ERK4,11%
same,%Inh,ERK5,0%
same,%Inh,ERK8,26%
same,%Inh,ERN1,24%
same,%Inh,FAK,0%
same,%Inh,FER,25%
same,%Inh,FES,0%
same,%Inh,FGFR1,3%
same,%Inh,FGFR2,0%
same,%Inh,FGFR3,4%
same,%Inh,FGFR4,0%
same,%Inh,FGR,0%
same,%Inh,FLT1,25%
O=C1Cc2cc(Nc3nc(NCc4cccc(S(=O)(=O)C(F)(F)F)c4)ncc3C(F)(F)F)ccc2N1,%Inh,EPHB6,0%
same,%Inh,ERBB2,6%
same,%Inh,ERBB3,9%
same,%Inh,ERBB4,4%
same,%Inh,ERK1,0%
same,%Inh,ERK2,9%
same,%Inh,ERK3,31%
same,%Inh,ERK4,25%
same,%Inh,ERK5,0%
same,%Inh,ERK8,0%
same,%Inh,ERN1,0%
same,%Inh,FAK,0%
same,%Inh,FER,0%
same,%Inh,FES,7%
same,%Inh,FGFR1,0%
same,%Inh,FGFR2,1%
same,%Inh,FGFR3,5%
same,%Inh,FGFR4,0%
same,%Inh,FGR,0%
same,%Inh,FLT1,0%
CC(=O)Nc1ccc(COc2ccc(Nc3ccnc4cc(-c5ccccn5)ccc34)cc2)cc1.Cl [GW440148],%Inh,EPHB6,53%
same,%Inh,ERBB2,12%
same,%Inh,ERBB3,0%
same,%Inh,ERBB4,73%
same,%Inh,ERK1,0%
same,%Inh,ERK2,0%
same,%Inh,ERK3,6%
same,%Inh,ERK4,47%
same,%Inh,ERK5,14%
same,%Inh,ERK8,0%
same,%Inh,ERN1,17%
same,%Inh,FAK,1%
same,%Inh,FER,0%
same,%Inh,FES,13%
same,%Inh,FGFR1,0%
same,%Inh,FGFR2,0%
same,%Inh,FGFR3,14%
same,%Inh,FGFR4,0%
same,%Inh,FGR,36%
same,%Inh,FLT1,99.2%
COc1ccc(Nc2nccc(N3CCC(NC(=O)Nc4cccc(C(C)=O)c4)C3)n2)cc1 (centres unmarked) [GSK1379731],%Inh,EPHB6,0%
same,%Inh,ERBB2,14%
same,%Inh,ERBB3,0%
same,%Inh,ERBB4,5%
same,%Inh,ERK1,0%
same,%Inh,ERK2,0%
same,%Inh,ERK3,7%
same,%Inh,ERK4,0%
same,%Inh,ERK5,0%
same,%Inh,ERK8,25%
same,%Inh,ERN1,0%
same,%Inh,FAK,0%
same,%Inh,FER,12%
same,%Inh,FES,1%
same,%Inh,FGFR1,3%
same,%Inh,FGFR2,0%
same,%Inh,FGFR3,2%
same,%Inh,FGFR4,30%
same,%Inh,FGR,20%
same,%Inh,FLT1,33%
CCc1nc(-c2cccc(C)c2)c(-c2ccnc(NCc3ccccc3)c2)s1,%Inh,EPHB6,5%
same,%Inh,ERBB2,22%
same,%Inh,ERBB3,2%
same,%Inh,ERBB4,3%
same,%Inh,ERK1,0%
same,%Inh,ERK2,11%
same,%Inh,ERK3,0%
same,%Inh,ERK4,5%
same,%Inh,ERK5,3%
same,%Inh,ERK8,0%
same,%Inh,ERN1,16%
same,%Inh,FAK,0%
same,%Inh,FER,0%
same,%Inh,FES,6%
same,%Inh,FGFR1,0%
same,%Inh,FGFR2,8%
same,%Inh,FGFR3,0%
same,%Inh,FGFR4,0%
same,%Inh,FGR,8%
same,%Inh,FLT1,0%
NCCNS(=O)(=O)c1ccc(-c2ccnc3[nH]ccc23)cc1 [GSK977617],%Inh,EPHB6; 1 µM,13% and 24%
same,%Inh,ERBB2; 1 µM,37% and 0%
same,%Inh,ERBB3; 1 µM,3% and 0%
same,%Inh,ERBB4; 1 µM,47% and 0%
same,%Inh,ERK1; 1 µM,8% and 0%
same,%Inh,ERK2,0%
same,%Inh,ERK3; 1 µM,12% and 17%
same,%Inh,ERK4; 1 µM,3% and 25%
same,%Inh,ERK5,0%
same,%Inh,ERK8; 1 µM,46% and 17%
same,%Inh,ERN1; 1 µM,31% and 6%
same,%Inh,FAK; 1 µM,5% and 0%
same,%Inh,FER; 1 µM,53% and 22%
same,%Inh,FES; 1 µM,11% and 0%
same,%Inh,FGFR1; 1 µM,57% and 38%
same,%Inh,FGFR2; 1 µM,6% and 0%
same,%Inh,FGFR3; 1 µM,6% and 10%
same,%Inh,FGFR4; 1 µM,11% and 6%
same,%Inh,FGR; 1 µM,31% and 11%
same,%Inh,FLT1; 1 µM,60% and 33%
COC(=O)Nc1nc2cc(Oc3ccc(NC(=O)Nc4cc(F)ccc4F)cc3)ccc2[nH]1.Cl [GW701424],%Inh,EPHB6,5%
same,%Inh,ERBB2,43%
same,%Inh,ERBB3,26%
same,%Inh,ERBB4,27%
same,%Inh,ERK1,0%
same,%Inh,ERK2,3%
same,%Inh,ERK3,8%
same,%Inh,ERK4,0%
same,%Inh,ERK5,0%
same,%Inh,ERK8,0%
same,%Inh,ERN1,0%
same,%Inh,FAK,0%
same,%Inh,FER,0%
same,%Inh,FES,0%
same,%Inh,FGFR1,0%
same,%Inh,FGFR2,0%
same,%Inh,FGFR3,19%
same,%Inh,FGFR4,6%
same,%Inh,FGR,9%
same,%Inh,FLT1,99%
Cn1ccc2ncnc(Oc3ccc(NC(=O)Nc4ccncc4)c(Cl)c3)c21,%Inh,EPHB6,0%
same,%Inh,ERBB2,15%
same,%Inh,ERBB3,0%
same,%Inh,ERBB4,0%
same,%Inh,ERK1,0%
same,%Inh,ERK2,0%
same,%Inh,ERK3,5%
same,%Inh,ERK4,0%
same,%Inh,ERK5,0%
same,%Inh,ERK8,1%
same,%Inh,ERN1,0%
same,%Inh,FAK,0%
same,%Inh,FER,0%
same,%Inh,FES,0%
same,%Inh,FGFR1,0%
same,%Inh,FGFR2,0%
same,%Inh,FGFR3,0%
same,%Inh,FGFR4,0%
same,%Inh,FGR,5%
same,%Inh,FLT1,0%
N#Cc1ccc(-c2cc(-c3c[nH]nc3-c3ccccn3)ccn2)cc1 [GW693028],%Inh,EPHB6,2%
same,%Inh,ERBB2,28%
same,%Inh,ERBB3,0%
same,%Inh,ERBB4,27%
same,%Inh,ERK1,6%
same,%Inh,ERK2,0%
same,%Inh,ERK3,0%
same,%Inh,ERK4,3%
same,%Inh,ERK5,0%
same,%Inh,ERK8,10%
same,%Inh,ERN1,0%
same,%Inh,FAK,0%
same,%Inh,FER,7%
same,%Inh,FES,4%
same,%Inh,FGFR1,0%
same,%Inh,FGFR2,0%
same,%Inh,FGFR3,0%
same,%Inh,FGFR4,12%
same,%Inh,FGR,21%
same,%Inh,FLT1,0%
O=C1NC(=O)C(N2CCc3ccccc32)=C1c1cccc(Cl)c1 [SB-408010],%Inh,EPHB6,0%
same,%Inh,ERBB2,0%
same,%Inh,ERBB3,0%
same,%Inh,ERBB4,0%
same,%Inh,ERK1,0%
same,%Inh,ERK2,12%
same,%Inh,ERK3,0%
same,%Inh,ERK4,0%
same,%Inh,ERK5,0%
same,%Inh,ERK8,9%
same,%Inh,ERN1,27%
same,%Inh,FAK,0%
same,%Inh,FER,0%
same,%Inh,FES,31%
same,%Inh,FGFR1,5%
same,%Inh,FGFR2,15%
same,%Inh,FGFR3,0%
same,%Inh,FGFR4,0%
same,%Inh,FGR,22%
same,%Inh,FLT1,11%
